Experimental data published in PubChem BioAssay AID652126 (The Scripps Research Institute Molecular Screening Center, 2013).
Hit rate of the full screen: of about 370,000 compounds, about 3,700 (1%) were called active.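 How the source made its calls: active means activation above the mean over all tested compounds plus 3 SD (cut at about 0.9% in these data); inactive means the rest.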 For the sample, actives were picked, then their nearest neighbours and some compounds at random.

The compounds below were run on Nuclear hormone receptor DAF-12 (Strongyloides stercoralis) (assay: ssDAF-12 driven luciferase reporter activation – cell-based, luminescence, HEK293, GRIP1 co-expression, lit1-tk-luc, primary screen (AID 652126;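 further: 0% = DMSO-only wells and 100% = 3 µM delta7-dafachronic acid wells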)). Conditions: HEK293 ssDAF-12/GRIP1 lit1-tk-luc reporter, at 6.8 µM, stronger effect = higher value, % of 3 µM dafachronic acid response.

activation, active:
Cc1ccc(NC(=O)c2cc3ccccc3o2)cc1 2.98%
Clc1ccc(-c2cc(-c3ccccn3)on2)c(Cl)c1 1.28%
N#Cc1c(C(F)(F)F)cc(-c2ccc(Cl)cc2)nc1SCC(=O)O 1.77%
CCOC(=O)c1c(NC(=S)Nc2ccccc2C)sc2c1CCC2 1.91%
O=C(c1cnn(-c2ccc(Cl)cc2)c1)c1ccccc1O 1.24%
Cc1ccc(S(=O)(=O)Nc2nc3ccccc3nc2N2CCc3ccccc3C2)cc1 1.37%
c1cnc(N2CCN(c3ccc4ccccc4n3)CC2)nc1 1.77%
Cn1c(-c2ccco2)nc2cc3ccccc3cc21 1.86%
Cc1cc(Cl)ccc1NNC(=O)c1snnc1C 2.01%
Cc1ccc(OCc2nc3ccccc3n2C)cc1 0.93%
COc1ccc(C=C(C#N)C#N)c(CSc2ccccn2)c1 2.1%
Cc1noc(C)c1/C=N/Nc1ccc2ccccc2n1 1.61%
Cc1cccc(NC(=O)c2ccc3ccccc3n2)n1 1.11%
Cn1c(NC(=O)c2ccccc2)nc2ccccc21 1.7%
Cc1ccc(C2=Nc3c(ccc4ccccc34)C(c3ccncc3)=NN2)cc1 1.33%
Cc1cccc(/C(N)=N/OC(=O)c2ccccc2Cl)c1 1.96%
COc1ccc(NCCc2ccccn2)cc1 1.17%
Cc1c(C(=O)Nc2ccccn2)oc2ccc(Br)cc12 1.84%
O=c1c2c(nc3cc(-c4cccc(Cl)c4)[nH]n13)CCCC2 1.57%

activation, inactive:
CCC[C@H]1C(=O)CC[C@@]23CCCN2C(=O)CCC[C@@H]13 -0.75%
CN(Cc1ccccc1)C(=O)COC(=O)/C=C/c1ccc2c(c1)OCO2 -0.82%
CC(C)CNc1cccc2c1S(=O)(=O)N(Cc1cn(Cc3ccc(Cl)cc3)nn1)Cc1ccccc1O2 -1.25%
Cc1nc(CNc2ncnc3ccc(-c4ccc5c(c4)OCO5)cc23)cs1 -1.38%
CCOC(=O)C(=O)N(Cc1ccccc1)c1ccccc1C(=O)Nc1cc(OC)ccc1OC -1.83%
COc1cccc(NC(=O)c2cc(S(=O)(=O)N3CCc4ccccc43)cn2C)c1 -1.71%
O=S(=O)(c1ccc(OCC(O)CN2CCN(c3ccccc3Cl)CC2)cc1)N1CCOCC1 (stereo not given) -1.31%
O=C(Nc1cccc(Cl)c1)c1cncn1-c1ccc(F)cc1 -1.04%
COc1ccc(Cc2nc3ccc(C(=O)NCC4CCOCC4)cc3o2)cc1OC -0.41%
COc1ccccc1C(=O)N/C(=C/c1ccc2c(c1)OCO2)C(=O)Nc1cccc(C(=O)O)c1 -0.63%
COc1cccc(-c2cc3nc(NCCOc4ccccc4Cl)n(C)c(=O)c3s2)c1 -1.7%
Cc1ccc(SCCC(=O)NC(C(C)C)C(C)C)cc1 -1.68%
CCC(=O)Nc1ccc2c(c1)C(=O)N(C)[C@H]1CC[C@H](CC(=O)NCCOC)O[C@@H]1CO2 -1.05%
CCOc1ccc(-n2c(SCC(=O)Nc3cc(C)c(NC(=O)c4ccccc4)cc3OC)nnc2-c2cccc(Cl)c2)cc1 -1.5%
COc1ccccc1CNS(=O)(=O)c1cc(C(=O)NCc2ccccn2)c(Cl)cc1Cl -1.13%
CCOC(=O)[C@]12CCCC3=C1N(CCC3)C(=O)[C@@H](CC(=O)NCc1cccs1)C2 -1.02%
Oc1ccc(/C=C/c2c(F)cccc2F)c2cccnc12 -1.91%
O=C(CCn1nnc2ccccc2c1=O)N[C@@H](Cc1c[nH]c2ccccc12)C(=O)O -1.08%
COc1ccc2c(C(C)c3ccc(N)cc3)cn(C)c2c1 (stereo not given) -0.41%
CCC1CCc2c(sc(NC(C)=O)c2C#N)C1 (stereo not given) -1.82%
O=C(NCCc1c[nH]c2ccccc12)OCc1cn(-c2c(F)cccc2F)nn1 -1.14%
CN(CCO)c1cccc2c1S(=O)(=O)N(Cc1cn(Cc3ccc(C(F)(F)F)cc3)nn1)Cc1ccccc1O2 -0.96%
COc1ccnc(Oc2ccccc2)n1 -0.92%
Cc1ccc(-n2c(SCC(=O)Nc3ccc(S(=O)(=O)Nc4nccs4)cc3)nnc2-c2ccncc2)cc1 -1.76%
COc1ccc(S[C@]2(C(=O)N(C)C)CC(=O)N(c3ccc(OC)cc3)[C@@H]2c2ccc(OC)cc2)cc1 -1.42%
CCOC(=O)c1ccccc1NC(=O)c1c(N)n(C)c(=O)[nH]c1=O -0.82%
CC(=O)N1CCCN(C2=Nc3ccccc3Sc3ccccc32)CC1 -1.69%
Cc1ccc(NC(=S)NNC(=O)CSc2nnc(SCc3ccccc3Cl)s2)cc1 -1.2%
O=C(Nc1ccccc1[N+](=O)[O-])C1C(c2ccccc2)=C1c1ccccc1 -1.13%
CN(C)c1ccc(NC(=O)NC2CCCCN(Cc3ccc(Cl)cc3)C2=O)cc1 (stereo not given) -1.57%
O=C(OC12CCCN(C1)/C(=C/c1cccnc1)C2)C1CCCC1 (stereo not given) -1.43%
CC(C)(C)c1cnnn1-c1ccc([N+](=O)[O-])cc1 -1.44%
COc1cc(NC(=O)C2CCCN(S(=O)(=O)c3ccc(C(C)(C)C)cc3)C2)cc(OC)c1 (stereo not given) -0.79%
CCOC(=O)N1CCN(C(=O)C[C@H]2C[C@@]3(C(=O)OC)C(=C[C@H](C(C)(C)C)O[C@@H]3C)N(Cc3ccc(Cl)cc3Cl)C2=O)CC1 -1.86%
CC(=O)N1CCc2cc(S(=O)(=O)NCCC(=O)N3CCCC3)ccc21 -0.66%
CNc1ccc([N+](=O)[O-])cc1C(=O)O -1.81%
COc1ccccc1OCc1nnc(SCC(N)=O)n1-c1ccccc1 -1.54%
O=C(CN1CCc2ccccc2C1)Nc1cccc(S(=O)(=O)N2CCOCC2)c1 -0.91%
c1cncc(CNc2ccnc(-c3ccc4c(c3)OCO4)n2)c1 -1.42%
COC(=O)[C@@]12CCCCC=C1N(CCc1ccc(Cl)cc1)C(=O)[C@H]2CC(=O)NCc1ccc(OC)c(OC)c1 -1.91%
CN(C)[C@H]1CCN(c2cccc3c2S(=O)(=O)N2CC[C@H](C2)O3)C1 -0.74%
CCCCNC(=O)C[C@@H]1C(=O)N(CCc2ccc(Cl)cc2)C2=CCCC[C@]21C(=O)OCC -2.02%
C#CCNC(=O)C[C@H]1C[C@@]2(C(=O)OC)C(=C[C@H](C(C)C)O[C@@H]2C2CC2)N(Cc2ccco2)C1=O -1.02%
CN(CCO)S(=O)(=O)c1ccc2c(c1)C(=O)c1cc(S(=O)(=O)N(C)CCO)ccc1-2 -1.38%
CCCn1nc(C(=O)NNC(=O)CSCC(=O)Nc2cc(C)on2)c2ccccc2c1=O -0.87%
Cc1ccc(-n2c(SCC(=O)Nc3cccc4ccccc34)nnc2-c2ccco2)cc1 -0.86%
O=C(CN(C(=O)CCC(=O)Nc1nccs1)c1ccc(F)cc1)NCc1ccc2c(c1)OCO2 -0.97%
CCOC(=O)[C@@]12CN(C(=O)OC(C)(C)C)CC=C1N(Cc1ccc(OC)cc1)C(=O)[C@H]2CC(=O)NCc1ccc(OC)c(OC)c1 -0.75%
O=C(CSc1nc2ccccc2s1)NN=Cc1ccc(O)cc1O -1.4%
CCCOc1ccc(NC(=O)CC2C(=O)N(C)C(=S)N2Cc2ccc3c(c2)OCO3)cc1 (stereo not given) -1.45%
COC(=O)C[C@@H]1CC[C@@H]2[C@@H](COc3ccc(NC(=O)Nc4ccc(F)c(F)c4)cc3C(=O)N2C)O1 -1.37%
CC(C)CSc1nnc(-c2cccnc2)n1Cc1ccccc1 -1.35%
Cc1cccc(NC(=O)c2cccc(C(=O)Nc3cccc(C)c3C)n2)c1C -0.53%
CC(c1ccc(N)cc1)c1cn(C)c2ccccc12 (stereo not given) -1.36%
O=C(C1CCN(C2CCN(Cc3cccc4c3OCO4)CC2)CC1)N1CCOCC1 -0.29%
COC(=O)CCc1sc(Nc2ccc(Br)cc2)nc1-c1ccc(OC)cc1 -1.64%
Cc1ccccc1CN1CCCCC(NC(=O)c2cccc(C#N)c2)C1=O (stereo not given) -1.04%
O=C(NCc1cccs1)C1CCN(S(=O)(=O)c2ccccc2[N+](=O)[O-])CC1 -1.16%
N#Cc1c(NC(=O)c2ccc(N3CCOCC3)c([N+](=O)[O-])c2)sc2c1CCCC2 -1.7%
Cc1nc2ccc(C(=O)N3CCN(C(=O)C(C)(C)C)CC3)cc2n1C1CCCC1 -1.22%
COc1cccc(N2CCN(CC(=O)N(C)Cc3ccc(F)cc3)CC2)c1 -1.79%
Cc1ccc(CSc2nnc(SCC(=O)NN=Cc3cc(Br)ccc3F)s2)cc1 -1.54%
CCN(CC)C(=O)CC[C@@H]1CC[C@]2(CCCN(S(=O)(=O)C3CCCCC3)C2)O1 -1.11%
COc1ccc(-n2c(SCC(=O)NC3CCCC3)nnc2-c2ccncc2)cc1 -0.71%
COc1ccc(-c2cc(C(=O)NC(C(=O)O)C(C)C)c(C)o2)cc1OC (stereo not given) -0.63%
Cc1ccc(C(=O)C2CCN(CC(=O)NCCC(C)C)CC2)cc1 -1.67%
CCCC(NC(=O)c1ccco1)c1nc2ccccc2[nH]1 (stereo not given) -0.66%
COc1c(N2CCN(C(=S)Nc3ccccc3F)C(C)C2)c(F)cc2c(=O)c(C(=O)O)cn(C3CC3)c12 (stereo not given) -0.28%
CC(C)(C)OC(=O)NCc1cc(F)ccc1/C=C/S(=O)(=O)NCCc1ccccc1 -1.87%
COc1ccc(C(=O)CSc2nnc(-c3cnccn3)n2-c2ccc(C)cc2)cc1 -1.18%
C[C@@H]1ON(C)[C@H]2C[C@H]3c4[nH]c5cccc(-c6ccc7c(c6)OCO7)c5c4CCN3C[C@@H]12 -0.56%
